Giardia FBPA inh: qHTS Assay for Inhibitors of Fructose-1,6-bisphosphate Aldolase from Giardia Lamblia; purified Giardia FBPA; AID 2451, 2010; A8B2U2; hit rate 0.71% among 290,000; Potency, µM (series often up to 59.6 µM), for inactives: top-dose activity, negative = inhibition, usual class: inhibitors; also: potency is read from the fitted curve at half-maximal effect; % is scaled to controls: 0 for no effect and ±100 for the full control effect; nearly all actives have a fitted effect of over 55% in size
Target sequence (A8B2U2 whole entry, looked up): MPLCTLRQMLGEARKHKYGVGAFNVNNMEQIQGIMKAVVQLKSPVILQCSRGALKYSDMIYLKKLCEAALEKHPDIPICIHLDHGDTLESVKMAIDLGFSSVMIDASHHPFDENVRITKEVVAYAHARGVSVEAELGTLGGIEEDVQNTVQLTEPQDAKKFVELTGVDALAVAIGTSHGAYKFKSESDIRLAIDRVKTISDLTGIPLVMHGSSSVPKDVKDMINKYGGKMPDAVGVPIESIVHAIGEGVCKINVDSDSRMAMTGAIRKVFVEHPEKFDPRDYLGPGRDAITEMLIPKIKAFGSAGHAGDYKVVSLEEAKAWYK
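Giardia FBPA (40 nM reagent) was preincubated 10 min at RT with compound (up to 57.5 uM final), then substrate plus GAPDH/TPI/NAD/arsenate coupling system with diaphorase/resazurin was added; resorufin fluorescence (525/598 nm) was read after 20 min.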
Pf growth 96h: Primary qHTS for delayed death inhibitors of the malarial parasite plastid, 96 hour incubation; P. falciparum luciferase reporter growth, 96 h; Potency, µM (top dose mostly 28.7 µM), for the others: at the highest dose activity change, negative = inhibition, actives largely listed as inhibitors; hit rate 6.9% among 320,000; also: potency is read from the fitted curve at half-maximal effect; % is scaled to controls: 0 for no effect and ±100 for the full control effect
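Cell-based qHTS: luciferase-tagged P. falciparum in erythrocytes (2% hematocrit, 0.05% parasitemia final) incubated with compounds for 96 hours, 37 C, 5% CO2; luciferase detection reagent then added and luminescence measured.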
NS1 function inh: qHTS Assay for Inhibitors of Influenza NS1 Protein Function. Potency, µM (highest dose often 46.1 µM), without a hit: at the highest dose activity, positive = more growth. hit rate 0.4% among 270,000. AID 2326, 2010; calls by dose curve; also: potency is read from the fitted curve at half-maximal effect; actives are rising curves; nearly all actives have a fitted effect of over 50% in size
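OD600 was taken as the measure of yeast growth restored by compound in an NS1-expressing S. cerevisiae strain. Cells had been washed out of glucose medium and diluted 1:100 into galactose -URA medium, pH 6.0.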
Pf growth 48h: Primary qHTS for delayed death inhibitors of the malarial parasite plastid, 48 hour incubation; P. falciparum luciferase growth in erythrocytes, 48 h; Potency, µM (top dose mostly 28.7 µM), for the others: at the highest dose activity change, negative = inhibition, most hits filed as inhibitors; hit rate 5.9% among 310,000; AID 504832, 2011; also: potency is read from the fitted curve at half-maximal effect; % is scaled to controls: 0 for no effect and ±100 for the full control effect
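Luminescence readout; reporter = integrated firefly luciferase in P. falciparum. RBC culture at 2% hematocrit, 0.1% parasitemia final, 37 C/5% CO2; decreased signal taken as growth inhibition.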
Shiga toxin inh: A qHTS for Small Molecule Inhibitors of Shiga Toxin | Vero cells, Shiga toxin protein synthesis inhibition reporter | inhibition, % at 38.7 µM | hit rate 9.2% among 290,000 | AID 2315, 2010; in the data active = inhibition mostly above about 28%, no sharp cut-off; inactive = mostly below about 43%; also: 0% is about no effect
Cycloheximide cs: Cycloheximide Counterscreen for Small Molecule Inhibitors of Shiga Toxin | max response, % | hit rate 12% among 300,000 | AID 2314, 2010 | cell reporter, cycloheximide protein synthesis inhibition counterscreen; in the data active = max response mostly above about 13%, no sharp cut-off; inactive = mostly below about 14%; also: read at 38.3 µM for the half of the compounds with a filed dose; 0% is about no effect
Active calls of the source: *; i = inactive; ? = inconclusive; . = no result given; [ ] = another dose, or the depositor's remark. This is a sample that favours compounds with a hit; in the whole collection about 21% have one here. Unless noted, calls follow the shape of the dose curve; as a rule, active = well fitted curve in the direction sought with a large enough effect; inconclusive = small, poorly fitted or top-dose-only effect, or another doubt; inactive = no such curve, though single readings can be large; an effect the other way counts as inactive or inconclusive.

SMILES | Giardia FBPA inh | Pf growth 96h | NS1 function inh | Pf growth 48h | Shiga toxin inh | Cycloheximide cs
O=C(c1cccc(S(=O)(=O)N2CCCC2)c1)N1CCOCC1 | . | -14.2% | . | 20.1% | . | .
C#CCOc1ccc(C2C(C#N)=C(N)Oc3cc(O)ccc32)cc1 (configuration not stated) | 5.7% | -12.0% | 9.6% | 4.9% | . | 1.8
CCCNC(=O)c1c(CSc2ccccc2)noc1C(=O)NCc1ccccc1 | 0.0% | 14.7µM* | -19.1% | ? | -1.2 | 2.2
O=C(CCCCCNC(=O)c1ccccc1)N/N=C/c1ccccc1O | ? | 25.0% | 4.0% | 6.9% | 25.3 | 25.1*
COc1ccc(CC(=O)NNC(=O)[C@@H]2CCCC[C@@H]2C(=O)O)cc1 | . | 12.2% | -0.5% | 113.5% | -11.0 | 4.6
COc1ccc(C2(CNC(=O)/C=C\c3ccco3)CCCC2)cc1OC | -13.7% | ? | 2.4% | 11.7µM* | 12.9 | 11.0
O=C(Nc1cnn(Cc2ccc(Cl)cc2)c1)c1cccs1 | 4.0% | 6.57µM* | -42.5% | 4.65µM* | -0.8 | 10.3
CC(Sc1nc2cc([N+](=O)[O-])ccc2n1-c1cccc(C(F)(F)F)c1)C(=O)NC(N)=O (configuration not stated) | 6.0% | 0.657µM* | 12.5% | 0.586µM* | -2.0 | -2.3
CN(C)c1ccc(/C=N/NC(=O)CCCCCNC(=O)c2ccccc2)cc1 | 0.2% | ? | -10.5% | 15.1% | 59.9* | 55.5*
COc1ccc(C(c2nnnn2Cc2ccccc2)N2CCN(c3ccccc3)CC2)cc1 (configuration not stated) | -4.1% | 13.1µM* | -1.7% | ? | -27.8 | 1.3
CC(NC=O)c1nc2ccccc2n1CCc1ccccc1 (configuration not stated) | -11.1% | ? | 2.4% | 0.0% | -17.7 | -1.4
COc1ccc(-c2nc3cnc(N4CCNCC4)nc3n(CCc3ccccc3)c2=O)cc1 | -0.5% | . | . | . | . | .
CCCc1nnc(NC(=O)c2cc3ccccc3o2)s1 | . | 21.1% | -20.3% | 110.0% | 40.9 | 13.0*
C/C(=N\NC(=O)Cn1cc([N+](=O)[O-])cn1)c1ccc(O)cc1 | 2.8% | 7.8% | 8.4% | 10.2% | -10.0 | -2.8
CCN(C1CCCCC1)S(=O)(=O)c1cc2c3c(c1)CCN3C(=O)CC2 | . | -20.9% | . | -11.2% | . | .
CCCc1ccc(OCc2ccc(C(=O)N3CCCC3)o2)cc1 | -6.2% | 23.1% | -63.0% | 10.4µM* | 148.8* | 22.4*
COc1ccc(C(=O)N2CCN(c3ccccc3OC)CC2)cc1 | 1.8% | -33.7%[5.75 µM] | . | 11.2% | 84.4 | 20.9
O=C(NCc1cccnc1)c1ccc2c(c1)OCO2 | 2.8% | 9.28µM* | 2.7% | 6.9% | -4.3 | -3.4
Cc1nc(Cl)cc(N/N=C/c2ccc(O)cc2O)n1 | 9.3% | ? | 0.0% | 12.7% | 27.9* | 44.2*
O=C(Nc1cnn(Cc2ccc(F)cc2)c1)c1cc2nc(-c3ccco3)cc(C(F)(F)F)n2n1 | -7.1% | 10.4µM* | -1.6% | 7.1% | -17.7 | -6.9
CN(C)CCN(C(=O)c1ccc2ccccc2c1)c1nc2cc3c(cc2s1)OCCO3 | . | 59.9% | -36.1% | 37.1% | 81.9* | 39.1*
Cc1ccc(NC(=O)Nc2cccc([N+](=O)[O-])c2)nc1 | 2.9% | ? | . | 82.8% | 85.1* | 20.3*
COc1cc(CN2CC(=O)N(c3ccccc3Cl)C2=S)cc(OC)c1OC | 8.8% | -4.2% | 2.3% | 5.86µM* | -5.9 | 0.9
N#C/C(=C\c1ccco1)C(=O)Nn1cnnc1 | -5.5% | 8.4% | 0.3% | 5.7% | -11.4 | -2.0
C=CCNC(=O)/C(C#N)=C/c1ccc(OS(=O)(=O)c2ccc(C)cc2)c(OC)c1 | 0.0% | -23.8% | -37.1% | -13.4% | 21.2 | 1.4
SMILES | Giardia FBPA inh | Pf growth 96h | NS1 function inh | Pf growth 48h | Shiga toxin inh | Cycloheximide cs
CCN(CC)c1ccc(C(=O)NNC(=O)CN2C(=O)NC3(CCCCC3)C2=O)cc1 | . | -13.4% | . | -13.3% | . | .
CCOCCOC(=O)Cn1cnc2scc(-c3ccc(C)cc3)c2c1=O | 3.7% | ? | 13.2% | -6.8% | -10.0 | -1.9
CC1CC(C)(C)NCc2ccccc21 (configuration not stated) | 4.6% | 9.28µM* | 7.0% | 0.2% | -8.8 | -5.8
CCCCNC(=S)NC(=O)c1ccccc1Br | 3.4% | -29.3% | -13.0% | 7.6% | 81.6* | 18.2*
CCOc1ccc(OCCC(=O)Nc2ccc3c(c2)OCO3)cc1 | . | -22.0% | . | -15.0% | . | .
CC(=O)N1N=C(c2cccs2)CC1c1ccc(Br)cc1 (configuration not stated) | -0.6% | 3.5% | -39.8% | -2.3%[0.00184 µM] | 32.5 | 31.7*
CC(CCC(=O)O)C1CCC2C3C(O)C[C@@H]4CC(O)CC[C@@]4(C)C3CC(O)[C@]12C (some centres not stated) | 7.7% | . | . | . | . | .
Cc1cc(NC(=O)c2noc3c2CCCC3)n(-c2ccccc2)n1 | 1.6% | 310.5% | -15.1% | 13.1% | 7.3 | 0.8
CCCn1c(=O)c(C(=O)NCCc2ccc(OC)cc2)c(O)c2ccccc21 | -7.8% | ? | 3.8% | 1.8% | -2.8 | -0.7
C=CCOc1c(/C=N\NC(N)=O)cccc1OC | -3.2% | 30.2% | 0.4% | ? | -3.0 | 1.0
O=C(N=C1SC2CS(=O)(=O)CC2N1Cc1ccccc1)C1CCCCC1 (configuration not stated) | . | ? | 14.2% | -6.2% | -4.0 | -10.8
O=C(Nc1ncccc1O)c1cc2ccccc2o1 | . | -100.3% | . | ? | . | .
COc1ccc(-c2cc(C(=O)N3CCOCC3)no2)cc1 | 2.0% | -13.1% | -12.5% | 157.4% | 48.6 | 30.3*
Cc1ccc(C)c(N=Cc2cc3c(cc2[N+](=O)[O-])OCO3)c1 | 3.15µM* | 0.0415µM* | . | ? | -8.0 | 5.6
N#Cc1ccc(Oc2ccc(-c3cnc4ccccc4n3)cc2)cc1C#N | 2.0% | 443.8% | 9.8% | 10.6% | 35.8 | 12.1
O=C1c2ccccc2C(=O)N1CCc1csc(-c2ccccc2)n1 | -4.8% | 46.2% | -16.2% | 37.8% | 35.8* | 18.2*
Cc1nc(-c2cccc(NC(=O)Cc3ccccc3)c2)cs1 | -2.7% | 16.7% | . | 18.0% | 22.8 | 32.1*
Cc1cccc(Cn2ccc(NC(=O)c3ccc4c(c3)OCO4)n2)c1 | -3.5% | ? | . | 7.6% | 73.7* | 28.0*
Nc1nc(COC(=O)C2CC(=O)N(CCc3ccccc3)C2)nc(Nc2ccccc2)n1 (configuration not stated) | . | ? | . | 1.3% | . | .
c1ccc(CCCNc2nnnc3ccccc23)cc1 | . | . | -6.6% | . | . | .
Cc1ccc(/C(N)=N/OC(=O)CCC2CCCC2)cc1 | 0.4% | -2.4% | 2.7% | 37.5% | 2.7 | -2.6
CCc1noc(C)c1C(=O)Nc1ccccc1C(C)(C)C | 9.3% | ? | -6.7% | 22.3% | 8.4 | 2.2
O=C(Nc1ccc(SC(F)F)cc1)c1ccc2nccnc2c1 | ? | ? | -17.9% | 75.8% | 40.6* | 45.8*
O=C(Nc1ccccc1C(F)(F)F)c1ccc(F)c(S(=O)(=O)N2CCOCC2)c1 | 0.1% | . | -11.6% | -20.8% | -22.6 | 1.3
CCOC(=O)C1(CC2CCCCO2)CCN(C(=O)Nc2ccccc2SC)CC1 (configuration not stated) | 2.4% | 11.7µM* | -4.2% | ? | 9.6 | -2.0
C(=N\Nc1ncnc2sc3c(c12)CCC3)/c1ccncc1 | -0.8% | 40.1% | -17.5% | ? | -33.7 | -7.4
